log2 fold change data for 40 targets are collected here from the supplement of paper PMC12819154, “High-throughput peptide-centric local stability assay extends protein–ligand identification to membrane proteins, tissues and bacteria” (Nature Structural & Molecular Biology, 2025).
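Further: lysate desalted by size exclusion to strip endogenous ATP, peptide intensities built from DIA-NN precursor signals, and peptides missing any value discarded before comparison.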

Compound in the experiment: Nc1ncnc2c1ncn2[C@@H]1O[C@H](COP(=O)(O)OP(=O)(O)OP(=O)(O)O)[C@@H](O)[C@H]1O [adenosine 5'-triphosphate]
Description: log2 fold change of tryptic peptide abundance, ligand vs vehicle (limited proteolysis) (log2 ratio); higher = more trypsin-susceptible (destabilized). The settings on record: ligand concentration: 5 mM; sample: E. coli desalted lysate; replicate design: treated before aliquoting. As for the experimental part:
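HT-PELSA: desalted E. coli K-12 BW25113 lysate (with 12 mM MgCl2) incubated with 5 mM ATP (pH 7) or water for 30 min at 25 C, then a 4 min trypsin pulse at 22 C. Peptides were quantified by DIA-MS (4 replicates). Value is the peptide log2 fold change (treated/control); negative = stabilized. Scale: negative = ligand-stabilized region.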
On to “UniProt P26281 (peptide sequence: ALGDIPESHILTVSSFYR, peptide start residue: 25)”, for which the log2 fold change was -3.29.

In the case of “UniProt P45955 (peptide sequence: AVYQQVISKYPGTDGAK, peptide start residue: 238)”, the log2 fold change was 0.687. The same measure for “UniProt P28631 (peptide sequence: YLLCQQPQGHK, peptide start residue: 47)”: -0.546; for “UniProt P07648 (peptide sequence: VKAHLTCLHTR, peptide start residue: 776)”: 1.26; for “UniProt P23841 (peptide sequence: LNMSQPPLSIHIK, peptide start residue: 31)”: -0.876. “UniProt P77555 (peptide sequence: VEYYAER, peptide start residue: 49)”: the log2 fold change is -0.74. Turning to “UniProt P0AA37 (peptide sequence: LLLHAEMLTITHPAYGNSMTFK, peptide start residue: 193)”, the log2 fold change was -0.465. Under “UniProt P16691 (peptide sequence: VGFNANLRDPNMR, peptide start residue: 36)” stands -0.259. Under “MurF (peptide sequence: VVALTGSSGK, peptide start residue: 102) (UniProt P11880)” stands -1.5. Under “UniProt P69829 (peptide sequence: EKMGSTGIGNGIAIPHGKLEEDTLR, peptide start residue: 58)” stands 0.37. Take “UniProt P0A800 (peptide sequence: IGNRFDLVLVAAR, peptide start residue: 13)”: the log2 fold change is -0.922. The same measure for “UniProt Q47129 (peptide sequence: LDADLPMVQLSHR, peptide start residue: 141)”: -1.3; for “UniProt P21645 (peptide sequence: KTAALVMNIDDMSKR, peptide start residue: 315)”: -0.565; for “UniProt P33919 (peptide sequence: LLGLTATPFR, peptide start residue: 146)”: -1.8.

As for “UniProt P77756 (peptide sequence: HRAEIDVAR, peptide start residue: 39)”, the log2 fold change is -2.3. For the target “UniProt P05804 (peptide sequence: DKNHPSVVMWSIANEPDTRPQGAR, peptide start residue: 399)”, the log2 fold change was -0.737. Under “UniProt P30176 (peptide sequence: LVEHTENDAYWGDGGHGK, peptide start residue: 123)” stands -0.814; under “UniProt P00946 (peptide sequence: FEAKPANQLLTQPVK, peptide start residue: 293)”, -0.633. Under “UniProt P33602 (peptide sequence: IAPYYHLFGSDELSQR, peptide start residue: 812)” stands 0.28; under “UniProt P37440 (peptide sequence: LADELCGR, peptide start residue: 45)”, -0.817; under “UniProt P31663 (peptide sequence: VLSSIADKLQAGER, peptide start residue: 207)”, -3.26. The same measure for “UniProt P37188 (peptide sequence: VNEIETYMDGVHLICTTAKVDR, peptide start residue: 41)”: 0.402.

For “UniProt P39400 (peptide sequence: VLGHEICGEIVGLGK, peptide start residue: 59)”, the log2 fold change is -1.26. With “UniProt P75919 (peptide sequence: LLSDDPAKGEGK, peptide start residue: 249)”, the log2 fold change was -0.826.

As for “UniProt P0AG16 (peptide sequence: TFIMPGQQLR, peptide start residue: 334)”, the log2 fold change is -0.26. Under “UniProt P39180 (peptide sequence: NLNGQNGTISLR, peptide start residue: 603)” stands 0.735; under “UniProt P27300 (peptide sequence: SVDAVIVNGGVPR, peptide start residue: 190)”, -2.1; under “UniProt P18775 (peptide sequence: IAHAVDSAIPTK, peptide start residue: 42)”, -0.536.

As for “UniProt P15005 (peptide sequence: LAYLLTGEK, peptide start residue: 214)”, the log2 fold change was -1.01.

In the case of “UniProt P0AB77 (peptide sequence: AGMDSHGFGMASVR, peptide start residue: 67)”, the log2 fold change was -0.449. Under “UniProt P52061 (peptide sequence: FHCVLVYLR, peptide start residue: 118)” stands -0.642; under “UniProt P32684 (peptide sequence: ITLVQGLNR, peptide start residue: 179)”, 0.498; under “UniProt P24202 (peptide sequence: LKSRPDAVDLDPK, peptide start residue: 114)”, 0.712. As to “UniProt P0AF96 (peptide sequence: AHVTAETPK, peptide start residue: 26)”, the log2 fold change was -0.321. The same measure for “UniProt P33667 (peptide sequence: MIGSNHLPECLR, peptide start residue: 220)”: 0.32. Take “UniProt P24192 (peptide sequence: PAPQQVCDDPR, peptide start residue: 310)”: the log2 fold change is -0.597. The same measure for “UniProt P32662 (peptide sequence: TMGKPPVDDDIPAEEQVR, peptide start residue: 75)”: 0.514; for “UniProt P39452 (peptide sequence: IIDTYAEATR, peptide start residue: 646)”: -1.19.

For the target “UniProt P05719 (peptide sequence: FDTTDLVFVPK, peptide start residue: 54)”, the log2 fold change was -0.655.

For “UniProt P04993 (peptide sequence: YLDLLQAR, peptide start residue: 418)”, the log2 fold change was -1.02.
